Consider 92 compounds from PubChem BioAssay AID504408 (Broad Institute, 2011).

The structures appear in SMILES notation. In all, about 300,000 compounds went through this assay and about 5,200 (1.7%) were called active.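 Rule for the calls: active = mean replicate activation of at least 50% with a set share of replicates each reaching 50%; inconclusive = only one of those two conditions met; inactive = mean below 50% and too few replicates reaching it.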 The entries come from a sample that favours actives as a whole.

This assay in a line: HSF-1 response element luciferase induction – NIH3T3-HGL cells, MG132 stress, luminescence, single point, primary screen (AID 504408).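 Note: 0% = median of the neutral control wells and 100% = twice that signal.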 The conditions noted are these: NIH3T3-HGL HSF-1 luciferase reporter, MG132, 8 h; at 9 µM; stronger effect = higher value; 100% = twice DMSO control signal. In general terms: A reporter such as luciferase makes a cellular process visible.
Regarding `CCC(CC)c1nnc(NC(=O)C2=COCCO2)s1`, the activation was 13.8% (inactive). For `COc1ccc2c(c1)C(=O)Nc1cc(Cl)ccc1N2` the value was 12.2% (inactive); for `Fc1ccc(-c2csc(-c3ccc(C4SCCS4)cc3)n2)cc1F`, 23.4% (inactive); for `CC(NC(=O)c1ccccc1F)c1cccc2ccccc12` (configuration not stated), -4.26% (inactive). With `COc1ccc(-c2csc3ncnc(N4CCN(S(=O)(=O)c5cccc(F)c5)CC4)c23)cc1`, the activation is 2.84% (inactive). On to `COc1ccc(-c2cc(C(F)(F)F)nc(S(C)(=O)=O)n2)cc1OC`, for which the activation is 236% (active). Turning to `CC(=O)Nc1ccc(C(=O)NNC(=O)CCCCC(=O)NNC(=O)c2ccc(NC(C)=O)cc2)cc1`, the activation was 0.0985% (inactive). Take `CCNc1nc(NCC)nc(N/N=C/c2ccc(O)c(OC)c2)n1`: the activation is -8.51% (inactive). For `Cc1csc(NC(=O)c2ccc(C)s2)n1` the value was -3.76% (inactive); for `CC(=O)c1sc(NC(=O)CCCOc2ccccc2C)nc1C`, 35.1% (inactive); for `Cc1ccccc1Nc1nc(N)nc(CSc2ccccc2)n1`, 118% (active). For `CCc1nnc(NS(=O)(=O)c2ccc(NC(=O)c3cccc(OC(F)(F)C(F)F)c3)cc2)s1` the value was -15.3% (inactive); for `Cc1csc(=O)n1CC(=O)OCC(=O)N(CC(C)C)c1c(N)n(Cc2ccccc2)c(=O)[nH]c1=O`, 1.95% (inactive); for `Clc1ccc(-c2csc(-c3ccncc3)n2)cc1`, 58% (active). The result for `COc1ccc(CC(=O)N/N=C/c2cc([N+](=O)[O-])cc(Br)c2O)cc1` reads -6.91% (inactive); that for `Cc1cc(=O)[nH]c(SCC(=O)N2c3ccccc3CC2C)n1` (configuration not stated), -7.41% (inactive); that for `CCc1ccc(N(CC(=O)Nc2sc3c(c2C(=O)OC)CCCC3)S(C)(=O)=O)cc1`, 59.7% (active).

On to `Cn1cc([N+](=O)[O-])c(C(=O)Nc2ccc3c(c2)OCCO3)n1`, for which the activation was 48.7% (inactive). As to `CCCN(CC(=O)Nc1ccccc1OC)C(=O)CCC(=O)c1ccc(F)cc1`, the activation was -3.54% (inactive). For the compound `Oc1ccccc1CNc1ncc(Br)cc1Br`, the activation is 114% (active). On to `COc1ccc(N2CCN(C(=O)/C(C#N)=C/c3ccccc3)CC2)cc1`, for which the activation was -4.53% (inactive).

In the case of `Cc1cccc(NC(=O)C2CCCN(C(=O)NCc3ccccc3)C2)c1C` (configuration not stated), the activation was 23.5% (inactive). For `O=C(NN1CCOCC1)c1cccc(F)c1` the value was 13.3% (inactive). The result for `CC(=O)c1ccc(S(=O)(=O)NC2CC(=O)N(c3ccc4c(c3)OCCO4)C2)cc1` (configuration not stated) reads 8.08% (inactive).

As to `Cc1ccc(Cn2c(C)nc3c(c2=O)c2nc4ccccc4nc2n3Cc2ccco2)cc1`, the activation is 100% (active). For `CC(=O)N1CCN(C(=O)c2cc(-c3ccc(Cl)s3)nc3ccccc23)CC1` the value was 18.1% (inactive).

As for `CN(c1cccc(NC(=O)Nc2ccc(Cl)cc2)c1)S(C)(=O)=O`, the activation was 115% (active).

Consider `Cc1ccc(-c2c3c(=O)n(C)c(=O)n(C)c3cn2-n2cnnc2)cc1`, for which the activation is 89.3% (active).

For `COc1ccc(Cl)cc1NC(=O)CN(C)C(=O)c1cc2ccccc2cc1OC`, the activation is 21% (inactive). The result for `CC1CCN(C2=NC(=O)/C(=C/c3ccc(O)cc3)S2)CC1` reads 8.53% (inactive).

For `CCOc1ccccc1OCC(=O)Nc1ccccc1C(=O)NC1CC1`, the activation is -12.2% (inactive). The result for `CC1CCC(NC(=O)CNC(=O)c2ccc3ccccc3c2)CC1` (configuration not stated) reads 26.1% (inactive); that for `COc1ccc(C(C#N)(CC(=O)O)c2cnccn2)cc1OC` (configuration not stated), -7.73% (inactive); that for `Cc1cc(/C=N/Nc2ccc([N+](=O)[O-])cn2)c(C)n1-c1cccc(C(=O)O)c1`, 2.82% (inactive). Take `COc1ccc(C2=NN(C(=O)CCC(=O)O)C(c3cccs3)C2)cc1OC` (configuration not stated): the activation is -7.93% (inactive).

Consider `COc1ccc(NS(=O)(=O)c2ccc(C)c(C(=O)N(C)Cc3ccc(OC)cc3OC)c2)cc1`, for which the activation was -13.6% (inactive). The result for `CC(=O)c1c(C)[nH]c(C(=O)N2CCN(S(=O)(=O)c3ccc(F)c(F)c3)CC2)c1C` reads 0.878% (inactive); that for `c1ccc(CN=C2Nc3ccccc3CS2)nc1`, 58% (active).

Turning to `O=C(O)c1cc(Cl)c(Cl)cc1C(=O)Nc1cccc2ncccc12`, the activation was 56.4% (active). Consider `c1ccc2[nH]c(-c3nc4ccccc4[nH]3)nc2c1`, for which the activation is 77.8% (active). The result for `CCc1cc(C(N)=O)c(NC(=O)c2ccc(OC)cc2)s1` reads 15.1% (inactive); that for `COC(=O)c1c(NC(=O)CN(c2ccc(C)c(C)c2)S(C)(=O)=O)sc2c1CCCC2`, 31.3% (inactive). Regarding `CCOC(=O)C1=C(C)N=C2c3ccccc3C(=O)C2C1c1ccc(Br)cc1` (configuration not stated), the activation is -1.71% (inactive). As for `O=S(=O)(c1ccccc1)N1CCC(c2ccccc2)CC1`, the activation is -26.8% (inactive).

Take `NC(=O)NC(=O)C(OC(=O)CCNS(=O)(=O)c1ccccc1)c1ccccc1` (configuration not stated): the activation was 18.2% (inactive). The result for `Cc1nc(-c2ccccc2)sc1C(=O)/C=C/N(C)C` reads -1.43% (inactive). For the compound `S=C(c1ccccc1)N1CCCC1`, the activation is 0.831% (inactive). The result for `Cc1ccc(OCc2nc3ccccc3n2C)cc1` reads 75.6% (active); that for `O=S(=O)(O)Oc1c[nH]c2ccccc12`, -0.476% (inactive); that for `Cc1ccc(-c2cn3cc([N+](=O)[O-])ccc3n2)cc1`, 29.6% (inactive). For `O=C(COC(=O)Cn1[nH]c(=O)c2ccccc2c1=O)Nc1c(Cl)cccc1C(F)(F)F` the value was -2.68% (inactive). On to `COc1ccc(C(C(=O)NC(C)(C)C)N(C(=O)Cn2nnc3ccccc32)c2ccc(C(C)=O)cc2)cc1O` (configuration not stated), for which the activation is 1.15% (inactive).

Regarding `CCc1ccc(C2C(C#N)=C(N)Oc3n[nH]c(CC(=O)OC)c32)cc1` (configuration not stated), the activation is 3.08% (inactive). For `CCCNC(=O)c1ccc(Cl)c(Cl)c1` the value was 8.76% (inactive); for `Cc1ccc(C)c(OCCC(=O)OCC(=O)c2ccc3c(c2)NC(=O)CO3)c1`, -12.3% (inactive); for `Cn1cnnc1SCc1nnc(-c2ccccc2Br)o1`, 1.6% (inactive). Consider `Cc1ccc(O)c(CNc2nc3ccccc3n2C)c1`, for which the activation is 6.25% (inactive). Regarding `CCc1noc(C)c1C(=O)NNC(=O)c1ccc(F)cc1`, the activation is 7.94% (inactive). With `CN(c1ccccc1)S(=O)(=O)c1ccc(Cl)c(C(=O)NCCc2c[nH]c3ccccc23)c1`, the activation is -1.41% (inactive). For `COc1ccc(/C(C)=N/NC(=O)CCC(=O)Nc2ccc(Cl)cc2Cl)c(OC)c1` the value was 1.67% (inactive); for `CC1Cc2ccccc2N1C(=O)CSc1nc2ccccc2o1` (configuration not stated), 67.8% (active); for `Cc1c(NC(=O)CN(C)CC(=O)Nc2ccc(F)c(F)c2F)c(=O)n(-c2ccccc2)n1C`, 1.95% (inactive). For `O=C1[C@H]2[C@@H](c3ccc(F)cc3)N3C(=O)N(c4ccc(C(F)(F)F)cc4)C(=O)[C@@]3(Cc3ccccc3)[C@H]2C(=O)N1C1CCCCC1` the value was -4.57% (inactive); for `CC1=NNC(=O)C1Cc1c(Cl)cccc1Cl` (configuration not stated), 8.87% (inactive); for `Cc1ccc(-c2nnn(CC(=O)N(Cc3ccco3)C(C(=O)NC(C)(C)C)c3ccncc3)n2)o1` (configuration not stated), 10.4% (inactive). As to `O=[N+]([O-])c1ncc(Br)cc1Nc1ccccc1`, the activation is -4.85% (inactive). The result for `COCCn1c(SCC(=O)Nc2ccccc2F)nc2c(c1=O)SCC2` reads 54.8% (active). For `Nc1nc(-c2ccccc2)cc(-c2ccccc2)n1`, the activation is 21.8% (inactive). For `COc1cccc(NC(=O)CSc2nnc(-c3cccnc3)o2)c1` the value was 11.6% (inactive); for `O=C(COC(=O)c1ncc(Cl)c(Cl)c1Cl)NCc1cccs1`, -3.74% (inactive); for `CSc1nc(-c2ccccc2)nc(C(Cl)Cl)n1`, 84.8% (active). For `COc1ccc(C2=NOC(Cn3nc(C(=O)NCc4ccc5c(c4)OCO5)cc3-c3ccccc3)C2)cc1` (configuration not stated) the value was 7.07% (inactive). For `COC(=O)c1c(C)[nH]c(C(=O)NCCc2ccc(S(N)(=O)=O)cc2)c1C` the value was 22.1% (inactive); for `Cc1c(C(N)=O)sc2ncn(CCOc3ccccc3)c(=O)c12`, 58.5% (active). Take `COc1ccccc1CCC(=O)OCC(=O)N1CCN(S(=O)(=O)c2ccc(C)cc2C)CC1`: the activation is 25.7% (inactive). The result for `CSc1nc2ccc(NC(=O)c3c(F)cccc3F)cc2s1` reads 59.4% (active); that for `Cc1csc2nc(O)c(C(=O)NCCN3CCOCC3)c(=O)n12`, -6.85% (inactive); that for `Cc1cc(NC(=O)CSC2=NS(=O)(=O)c3cc(Cl)ccc3N2)no1`, 1.14% (inactive). For the compound `COc1ccc2oc(=O)c(C(=O)N3CCCC3)cc2c1`, the activation is 6.28% (inactive).

Consider `CCOC(=O)c1cnc(-c2ccccc2)nc1Oc1ccc(C)cc1`, for which the activation is 88.3% (active). Regarding `CCOc1ccc(C(=O)Nc2cc(Cl)ccc2-n2cncn2)cc1OC`, the activation is -15.6% (inactive). With `COc1ccccc1CCNC(=O)CN1C(=O)NC2(CCCC2)C1=O`, the activation was -21.2% (inactive). For `COc1ccc(C(=O)OCC(=O)Nc2ccc3[nH]c(=O)[nH]c3c2)c(OC)c1OC` the value was 29.4% (inactive); for `COc1ccc(S(=O)(=O)N2CCCCC2)cc1NC(=O)COc1ccccc1`, 4.76% (inactive); for `Cc1ccc(C(=O)OCc2nc(N)nc(Nc3ccccc3C)n2)cc1`, -1.52% (inactive).

For `CN1C(C(=O)NCc2ccco2)CC2Cn3c(nc4ccccc43)C21` (configuration not stated), the activation is -8.57% (inactive). For `Cc1ccc(NC(=O)C(C)OC(=O)Cc2c[nH]c3ccccc23)cc1S(=O)(=O)N1CCOCC1` (configuration not stated) the value was 13% (inactive); for `CCOc1ccc(S(=O)(=O)NCCSc2ccccc2)cc1`, 61.2% (active). For `O=C(Cc1ccc(S(=O)(=O)N2CCOCC2)s1)NCCOc1ccccc1F` the value was 3.3% (inactive); for `O=C1CCCN1C(=O)COc1ccc([N+](=O)[O-])cc1`, -3.27% (inactive). Regarding `O=c1c(-c2cccc(Cl)c2)c[nH]n1-c1ccccc1`, the activation was 7.2% (inactive). With `Cc1nn(C)c(C(=O)NNC(=S)NC2CCCCC2)c1Cl`, the activation was 22.3% (inactive).
